This note sets out measurements from PubChem BioAssay AID1745847 (National Center for Advancing Translational Sciences (NCATS), 2022).

The whole screen tested about 2,100 compounds, of which about 670 (32%) were called active. Inconclusive results (about 50%) are left out. The list shows a part of the results. Values without a mark were called inactive. Calls come from the whole dose curve; as a rule, active = well fitted inhibition curve with a large enough effect; inconclusive = small, poorly fitted or top-dose-only effect; inactive = no such curve, though single readings can be large or run the other way.
% is set by controls: 0 for no effect and ±100 for the full control effect; potency is the fitted concentration of half-maximal effect.

A short description of the assay: CMV-Luciferase Counterscreen for Inhibitors of ATXN expression. Note: nearly all actives have a fitted effect of over 55% in size. As to conditions: HEK-293 CMV-luciferase reporter, luminescence, 24 h; series mostly up to 57.5 µM; activity change, negative = inhibition: at the top concentration.
With `Oc1cccc(C(O)CNCc2ccc(-c3ccccc3)cc2)c1` (configuration not stated), the “activity change, negative = inhibition” value was -30%. Regarding `COC(=O)c1ccc(N2CCOCC2)c(NC(=O)Nc2cccc(OC)c2)c1`, the activity change, negative = inhibition is 2.86% [at 11.4 µM]. For the compound `O=C(NNC1=Nc2ccccc2SC1)c1ccc(Cl)cc1`, the Potency is 1.78 µM (active). Still for that read-out and setting: to `O=S(=O)(c1ccccc1)N1CCN(c2ccnc3cc(Cl)ccc23)CC1` belongs 22.4 µM (active). Still for that read-out and setting: to `COc1ccc(Nc2nc(N3CCCC3)c3ccccc3n2)cc1` belongs 10 µM (active). `CC(C)CCNC(=O)COc1cccc2c1OC(C)(C)C2`: the “activity change, negative = inhibition” value is -14.5%.

As for `Nc1c(C(=O)NCc2ccccc2)c2nc3ccccc3nc2n1-c1ccc2c(c1)OCO2`, the activity change, negative = inhibition is 26.3% [at 11.4 µM]. On to `Cc1nc(SC2CC(=O)N(c3ccccc3)C2=O)n[nH]1` (configuration not stated), for which the “activity change, negative = inhibition” value was -2.55%.

As to `CCN(CC)S(=O)(=O)c1cccc(C(=O)N/N=C(\C)c2ccc(O)cc2O)c1`, the Potency is 4.47 µM (active). On the same count and under the same terms, to `CN(C)S(=O)(=O)c1ccc(-c2csc(N/N=C/c3ccco3)n2)cc1` belongs 2.51 µM (active); to `O=C(Nc1nc(-c2ccc(S(=O)(=O)N3CCOCC3)cc2)cs1)c1ccccc1`, 1.12 µM (active); to `Cc1ccccc1N=Nc1ccc(O)c2ncccc12`, 1.41 µM (active). In the case of `COc1ccc(CC(N)c2csc(NC(=O)c3cccc(OC(F)(F)F)c3)n2)cc1` (configuration not stated), the Potency was 28.2 µM (active).

For the compound `COc1ccc(C(=O)Cn2c(C(=O)/C=C/c3ccccc3)nc3ccccc32)cc1`, the activity change, negative = inhibition is 92.9% [at 11.4 µM]. For the compound `Cc1cc(=O)oc2c1c(C)nn2-c1cccc(Cl)c1`, the activity change, negative = inhibition is -12.8% [at 11.4 µM]. As for `O=C(CSc1nnnn1-c1ccccc1)Nc1nsc(-c2ccccc2)n1`, the “activity change, negative = inhibition” value is -0.699%. For the compound `Cc1cc(C)n(-c2nc(NCCN(C)C)c3c4c(sc3n2)COC(C)(C)C4)n1`, the activity change, negative = inhibition was -12.1% [at 11.4 µM]. Turning to `O=C(CCCN1C(=O)/C(=C/c2ccccc2Cl)SC1=S)NNC(=O)c1ccc(Cl)cc1Cl`, the Potency was 2.82 µM (active). `CC(=O)NC(c1ccco1)c1cc(Cl)c2cccnc2c1O` (configuration not stated): the Potency was 7.94 µM (active). Turning to `Oc1c(CN2CCOCC2)cc(COCc2ccccc2)c2cccnc12`, the Potency is 3.55 µM (active). For `COCC(=O)OC/C(O)=C(\C#N)c1nc2ccccc2[nH]1`, the activity change, negative = inhibition was -13.1% [at 11.4 µM].

Regarding `Cc1cc(C)c2nc(N3CCCC(C(=O)N4CCN(c5ncccn5)CC4)C3)sc2c1` (configuration not stated), the Potency was 3.55 µM (active). On the same count and under the same terms, as for `CC(=O)N(C1=C(Cl)C(=O)c2ccccc2C1=O)C1CCCCC1`, the figure is 12.6 µM (active); as for `CCCCC(=O)NC(c1ccc(N(CC)CC)cc1)c1ccc2cccnc2c1O` (configuration not stated), 0.282 µM (active). Regarding `c1ccc(-c2cccc(-c3ccccn3)n2)nc1`, the activity change, negative = inhibition was 72.5% [at 11.4 µM]. For the compound `Cc1cccc2c1-c1sc(C(=O)Nc3ccccc3N3CCN(C)CC3)cc1CO2`, the Potency is 22.4 µM (active). `COc1ccccc1CNc1nc(NCc2cccc(OC)c2OC)c2sccc2n1`: the Potency was 17.8 µM (active). For the compound `Cc1ccc(OCC(O)Cn2c(=N)n(CCN3CCCCC3)c3ccccc32)cc1` (configuration not stated), the “activity change, negative = inhibition” value was -13.4%.

As to `CN(C)CCC(c1ccc(Br)cc1)c1ccccn1` (configuration not stated), the “activity change, negative = inhibition” value was -17.1%. For the compound `COc1cc(N)ccc1Nc1c2ccccc2nc2ccccc12`, the Potency was 25.1 µM (active). Still for that read-out and setting: to `OC[C@@H]1CN(Cc2ccc(-c3ccccc3)cc2)C[C@H](n2cnc3c(NC4CCC4)ncnc32)O1` belongs 10 µM (active). On the same count and under the same terms, as for `Cc1ccc(OCC(=O)c2cc(C)n(Cc3cccs3)c2C)c([N+](=O)[O-])n1`, the figure is 3.98 µM (active). Take `COc1cc([N+](=O)[O-])cc(/C=N/NC(=O)C(C)Nc2cccc3ccccc23)c1O` (configuration not stated): the activity change, negative = inhibition was 8.76% [at 11.4 µM]. In the case of `Cc1cccc(N(CC(O)CON=C2c3ccccc3-c3ccccc32)S(C)(=O)=O)c1` (configuration not stated), the Potency is 25.1 µM (active). On the same count and under the same terms, as for `O=C(NCc1ccccc1)c1ccc(C(=O)N(C2CCCCC2)C2CCCCC2)cc1`, the figure is 31.6 µM (active). Take `COc1ccc(/C(C)=N/NC(=O)c2cccc(S(=O)(=O)N3CCCC3)c2)c(O)c1`: the Potency is 3.98 µM (active). On the same count and under the same terms, to `COc1ccccc1NCC(=O)N/N=C/c1c(O)ccc2ccccc12` belongs 3.16 µM (active). As to `COc1cc(NC(=O)c2cc(-c3ccccc3)nc3c2cnn3C(C)C)cc(OC)c1OC`, the Potency was 3.16 µM (active). As for `COc1cccc(C(=O)Nc2nc(-c3ccc(S(=O)(=O)N4CCOCC4)cc3)cs2)c1`, the Potency is 2.82 µM (active). For the compound `COC(=O)Cc1[nH]n(-c2nc3ccccc3s2)c(=O)c1C(C)=Nc1ccc(C)cc1`, the Potency was 0.501 µM (active).

Regarding `CCOC(=O)C(=CNc1ccc2c(c1)nnn2-c1ccc(Cl)cc1)C(=O)OCC`, the “activity change, negative = inhibition” value is 7.31%. For the compound `CCOC(=O)N1CCN(c2ccnc3cc(Cl)ccc23)CC1`, the Potency is 2.51 µM (active). On to `CCOC(=O)C(C(C)=O)c1c(Br)c(O)c(O)c2c(C(=O)c3ccc(C)cc3)coc12` (configuration not stated), for which the Potency is 2.51 µM (active). Regarding `NS(=O)(=O)c1ccc(N2N=C(c3ccccc3)CC2c2cccc(Br)c2)cc1` (configuration not stated), the Potency was 17.8 µM (active). With `CC[n+]1c(/C=C/N(C)c2ccccc2)oc2ccc(F)cc21`, the Potency was 15.8 µM (active).

In the case of `Cc1ccn2c(Nc3ccccc3C)c(-c3ccccn3)nc2c1`, the Potency is 5.01 µM (active). `O=C(CNC(=O)c1cccc(F)c1)N/N=C/c1cc(Br)ccc1OC(=O)/C=C/c1ccco1`: the Potency was 4.47 µM (active). For `Cc1nc2ccc(NC(=O)c3ccc(S(=O)(=O)N(C)c4ccccc4)cc3)cc2s1`, the Potency was 3.98 µM (active).

On to `C/C(=N\NC(=O)c1cc(-c2cccnc2)nc2ccccc12)c1ccc(O)cc1O`, for which the Potency was 2.51 µM (active). On the same count and under the same terms, as for `O=C(N/N=C\c1c(O)ccc2ccccc12)c1cncc(Br)c1`, the figure is 0.282 µM (active). Turning to `Cc1cc(SCC(=O)NN)c2cc(Br)ccc2n1`, the “activity change, negative = inhibition” value is 0.829%.

For `Cc1cc(C)c(O)c(CN(C)Cc2cc(Cl)cc(Cl)c2O)c1`, the Potency is 10 µM (active).

Consider `Cc1nc2ccccc2n1-c1nc(-c2ccco2)cc(C(F)(F)F)n1`, for which the “activity change, negative = inhibition” value is -23.8%. For the compound `COc1cccc(C(=O)c2sc(NC(C)C)nc2N)c1`, the activity change, negative = inhibition is 267% [at 11.4 µM].

For `Cc1cccc(N2CCN(C(=O)CC(NC(=O)c3ccccc3Cl)c3ccccc3)CC2)c1C` (configuration not stated), the Potency was 25.1 µM (active).

On to `N#CCc1nc2ccccc2c(=O)[nH]1`, for which the “activity change, negative = inhibition” value was -6.07%. As for `O=C(Nc1nc(-c2ccc(F)c(F)c2)cs1)Nc1ccc(F)cc1F`, the activity change, negative = inhibition was 6.09% [at 11.4 µM]. `O=[N+]([O-])c1cc(CN2CCN(c3ccccc3)CC2)c(O)c2ncccc12`: the Potency was 7.94 µM (active). Still for that read-out and setting: to `CC(C)(C)c1ccc(Oc2ccc(N)cc2)cc1` belongs 3.98 µM (active). For `CCn1c(C)cc(C(=O)CN2C(=O)c3ccccc3S2(=O)=O)c1C`, the Potency is 0.398 µM (active).

Consider `CC1Cc2cc(-c3csc(NC(=O)Cc4cccs4)n3)ccc2N1S(C)(=O)=O` (configuration not stated), for which the Potency is 1.41 µM (active). Regarding `NS(=O)(=O)c1ccc(CCNc2ccn3nc(-c4cccc(C(F)(F)F)c4)cc3n2)cc1`, the Potency is 31.6 µM (active). Same read-out and setting: as for `O=C(OCCN1C(=O)c2cccc3c(N4CCOCC4)ccc(c23)C1=O)c1ccccc1Cl`, the figure is 15.8 µM (active); as for `CCCC[C@@H](CNC)NC[C@H](NCCCCC1CCCCC1)C(C)C`, 35.5 µM (active). On to `O=C(NCC1CC1)c1ccc2c(c1)S(=O)(=O)c1cc(Cl)ccc1C2=O`, for which the activity change, negative = inhibition is -10.6% [at 11.4 µM]. As for `CCCCC(=O)NC(c1ccccc1)c1ccc2cccnc2c1O` (configuration not stated), the Potency is 3.98 µM (active). Same read-out and setting: to `O=C(N/N=C(\c1ccccc1)c1ccccn1)c1ccccc1Cl` belongs 3.98 µM (active).

`NC(=O)c1cc([N+](=O)[O-])ccc1NCc1ccc(N)cc1`: the Potency was 6.31 µM (active). Take `NC(=O)N/N=C/c1c(O)ccc2oc3c(c12)CCCC3`: the “activity change, negative = inhibition” value is 111%. Turning to `COc1ccc(S(=O)(=O)Nc2ccc(F)cc2)cc1N(C)S(=O)(=O)c1ccc(Cl)cc1`, the Potency is 10 µM (active). On to `O=C(/C=C\c1ccco1)Nc1nc(-c2ccc3ccccc3c2)cs1`, for which the Potency was 3.16 µM (active).

With `O=C(c1ccc(Cn2c(=S)[nH]c3ccccc3c2=O)cc1)N1CCN(c2ccccn2)CC1`, the Potency is 3.16 µM (active).

As for `COc1cc2c(O)c3c(c(-c4ccc5c(c4)OCO5)c2cc1OC)C(=O)OC3`, the activity change, negative = inhibition was 16.4% [at 11.4 µM].

In the case of `Oc1ccc2ccccc2c1/C=C/c1ccc2c(Br)cc(Br)c(O)c2n1`, the Potency is 3.16 µM (active).

On to `CN(C)CCCN(C(=O)c1ccc2c(c1)CCCC2)c1nc2cc3c(cc2s1)OCO3`, for which the “activity change, negative = inhibition” value is -9.48%. As to `NC(=S)n1[nH]c(-c2ccc([N+](=O)[O-])cc2)c(N=Nc2cccc(Cl)c2)c1=O`, the Potency is 3.55 µM (active). For the compound `CC[n+]1c(/C=C/c2c[nH]c3ccccc23)ccc2cc(C)ccc21`, the Potency was 35.5 µM (active). On to `CN1CCN(c2nc(-c3ccccn3)nc3ccccc23)CC1`, for which the “activity change, negative = inhibition” value is -26.3%. For the compound `CCc1ccc(CNC(=O)C2CCN(c3nnc(C)c4c(C)n(-c5ccc(C)cc5)nc34)CC2)cc1`, the “activity change, negative = inhibition” value is -27.5%.

With `CC(C)CCn1c(N)c(S(=O)(=O)c2cccs2)c2nc3ccccc3nc21`, the Potency was 3.16 µM (active). Take `C=CCOc1ccc(CNc2ccc3[nH]c(=O)[nH]c3c2)cc1OC`: the “activity change, negative = inhibition” value was 24.3%. Still for that read-out and setting: to `CN(C)C(=O)CSc1nc(-c2ccccc2)nc2c1CCCC2` belongs -18.6%. As to `COC(/C(=N/O)c1ccc(Cl)cc1)c1ccccc1` (configuration not stated), the “activity change, negative = inhibition” value is -21.2%. For the compound `CC(NC(=O)Nc1cccc([N+](=O)[O-])c1)(C(F)(F)F)C(F)(F)F`, the Potency is 17.8 µM (active). Take `CCOc1ccc(NCc2cccn2-c2nnc(N3CCC(C(=O)NCCCN4CC(C)CC(C)C4)CC3)s2)cc1` (configuration not stated): the activity change, negative = inhibition was -19.5% [at 11.4 µM].

Regarding `O=C(Nc1ccc(Oc2ccc(NC(=O)Nc3ccc([N+](=O)[O-])cc3)cc2)cc1)Nc1ccc([N+](=O)[O-])cc1`, the Potency is 2.82 µM (active). `O=[N+]([O-])c1ccc(C[n+]2cccc3ccc4cccnc4c32)cc1`: the Potency was 3.16 µM (active). Take `CCC(=O)NC(c1ccco1)c1cc(Br)c2cccnc2c1O` (configuration not stated): the Potency is 8.91 µM (active). Take `COc1cccc(C(NC(C)=O)c2ccc3cccnc3c2O)c1` (configuration not stated): the Potency is 2.82 µM (active). As for `C=CCc1cccc(/C=N/NC(=O)CCC(=O)Nc2ccc(F)cc2)c1O`, the Potency is 3.98 µM (active).

Consider `Cc1ccc(C2CC(=O)Nc3c2ccc2ccccc32)cc1[N+](=O)[O-]` (configuration not stated), for which the Potency was 17.8 µM (active).

Consider `CCCCn1c(=N)n(CCOc2ccc(C)cc2)c2ccccc21`, for which the Potency is 10 µM (active).
